Source: PubChem BioAssay (NCI)
About 83,000 compounds went through this panel and 20% of them were active in at least one assay; those are over-represented in the sample as a whole.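 Note: values are percent growth. 100 is the growth of untreated cells, values between 100 and 0 indicate rising inhibition; between -100 and 0 indicates cell death.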 Unmarked numbers belong to inactive results. The source made the active and inactive calls. Rule for the calls: active = growth percent below 10; inactive = the rest.

tested on: SK-MEL-28 melanoma; assay: NCI-60 one-dose screen, 48 h (100 = growth as untreated, 0 = no growth, -100 = all killed); conditions: 10 µM unless noted

| Structure (SMILES) | growth |
| --- | --- |
| CNc1cc(C(=O)O)nc(NC)n1 | 92.7% |
| Brc1ccc2c(c1)CN(C1CCCCC1)CO2 | 118% |
| CCN=C1C=CC(=C(c2ccc(N(CC)CC)cc2)c2ccc(N(CC)CC)cc2)c2ccccc21 | -67.6% (active) |
| O=C(CSc1nc2ccc([N+](=O)[O-])cc2[nH]1)Nc1ccc(F)c(Cl)c1 | 22% |
| COc1ccc(-c2ccc(NNC(=O)c3ccc(F)cc3)nn2)cc1OC | 101% |
| CCOC(CNC(=O)c1cccc([N+](=O)[O-])c1)OCC | 106% |
| CN(C)C(=S)Sc1ccc([N+](=O)[O-])cc1[N+](=O)[O-] | 75.1% |
| CCN(CC)CC(C)Nc1ccc(C)c2sc3ccccc3c(=O)c12 (stereo unspecified) | 38.9% |
| CN(C)Cc1ccc[nH]1 | 107% |
| CNC(=O)c1cc(Oc2cccc3nc(NC(=O)Nc4cc(C(F)(F)F)cc(C(F)(F)F)c4)ccc23)ccn1 | 33.2% |
| CC1=CC[C@@H]2C(C)(C)[C@@H](O)CC[C@@]2(C)[C@@H]1COc1ccc2ccc(=O)oc2c1 | 91.4% |
| CC(=O)CC(=O)SC1=NCCS1 | 115% |
| CSc1cccc([N+](=O)[O-])c1 | 111% |
| O=C1/C(=C\c2cccn2Cc2ccccc2)c2ccccc2N1c1c(Cl)cccc1Cl | 98.4% |
| COc1ncnc2c(-c3ccccc3)cn(COCc3ccccc3)c12 | 77.9% |
| C=C(C)[C@@H]1CC[C@]2(C(=O)NCCCN)CC[C@]3(C)[C@H](CC[C@@H]4[C@@]5(C)CC[C@H](O)C(C)(C)[C@@H]5CC[C@]43C)[C@@H]12 | -31.4% [100 µM] (active) |
| COc1ccc(/C=C/C=C\C(=O)c2ccc(-n3ccnc3)cc2)cc1 | 104% |
| Cc1ccccc1-n1nnc(C(=O)Nc2nc3ccc(F)cc3s2)c1C | 57.3% |
| O=C(N/N=C/c1ccc([N+](=O)[O-])cc1)c1ccc(Br)o1 | 110% |

| Structure (SMILES) | growth |
| --- | --- |
| Cc1nc(-c2ccccc2)sc1CC#N | 120% |
| O=S(=O)(/N=c1/n(-c2ccccc2)nc2n1CCN2C1=NCCN1)c1ccc(-c2ccccc2)cc1 | 105% |
| Nc1ccc2c(c1)Cc1cc(NC(=O)C(F)(F)F)ccc1-2 | 102% |
| O=C(Nc1ccc(C(=O)/C=C/c2ccc(N3CCOCC3)cc2)cc1)Nc1ccc([N+](=O)[O-])cc1 | 109% |
| C=CCc1nc2ccccc2s1 | 106% |
| O=C(Nc1cc(F)cc2cccnc12)c1cnc(N2CCNCC2)cn1 | 97.4% |
| C[n+]1c2ccccc2nc2c(N)cc(N)cc21 | 109% |
| CCOC(=O)CCC[P+](c1ccccc1)(c1ccccc1)c1ccccc1 | 83.8% |
| COc1ccc2nc3ccccc3c(NCCNCCO)c2c1 | -70.4% (active) |
| c1nc(N2CCOCC2)c2[nH]ccc2n1 | 106% |
| Oc1c(CNCCNCc2cc(Cl)cc(Cc3ccccc3)c2O)cc(Cl)cc1Cc1ccccc1 | 19.5% |
| COc1cc(Cl)cc(-c2nn(C(=O)NS(=O)(=O)c3ccccc3)cc2-c2ccncc2)c1 | 98.7% |
| COc1cccc(-c2[nH]c(=S)ncc2C(=O)c2ccccc2)c1 | 81.4% |
| CC(C)(C)c1cc(C(=O)Nc2ccccc2C(=O)NCCN)cc(C(C)(C)C)c1 | -84% (active) |
| N=C(N)c1ccc(-c2ccc(-c3ccc(-c4cccs4)s3)s2)cc1F | 101% |
| Cc1c(Cn2cc(COc3ccc(Br)cc3)nn2)c(C)c(Cn2cc(COc3ccc(Br)cc3)nn2)c(C)c1Cn1cc(COc2ccc(Br)cc2)nn1 | 94.1% |
| CCc1ccc(-c2ccc(COc3ccc(CC4SC(=O)NC4=O)cc3)cc2)cc1 (stereo unspecified) | 85% |
| Cc1ccc(N)c(O)c1 | 103% |
| CCCCN(CCCC)CC(O)c1ccc(OCc2ccccc2)c2ccccc12 (stereo unspecified) | 109% |

tested on: SK-MEL-2 melanoma; assay: as above; conditions: 10 µM unless noted

| Structure (SMILES) | growth |
| --- | --- |
| CNc1cc(C(=O)O)nc(NC)n1 | 103% |
| Brc1ccc2c(c1)CN(C1CCCCC1)CO2 | 107% |
| CCN=C1C=CC(=C(c2ccc(N(CC)CC)cc2)c2ccc(N(CC)CC)cc2)c2ccccc21 | -76.3% (active) |
| O=C(CSc1nc2ccc([N+](=O)[O-])cc2[nH]1)Nc1ccc(F)c(Cl)c1 | -7.66% (active) |
| COc1ccc(-c2ccc(NNC(=O)c3ccc(F)cc3)nn2)cc1OC | 93.5% |
| CCOC(CNC(=O)c1cccc([N+](=O)[O-])c1)OCC | 97.2% |
| CN(C)C(=S)Sc1ccc([N+](=O)[O-])cc1[N+](=O)[O-] | 57.8% |
| CCN(CC)CC(C)Nc1ccc(C)c2sc3ccccc3c(=O)c12 (stereo unspecified) | 116% |
| CN(C)Cc1ccc[nH]1 | 93.5% |
| CNC(=O)c1cc(Oc2cccc3nc(NC(=O)Nc4cc(C(F)(F)F)cc(C(F)(F)F)c4)ccc23)ccn1 | 51% |
| CC1=CC[C@@H]2C(C)(C)[C@@H](O)CC[C@@]2(C)[C@@H]1COc1ccc2ccc(=O)oc2c1 | 68.1% |
| CC(=O)CC(=O)SC1=NCCS1 | 131% |
| CSc1cccc([N+](=O)[O-])c1 | 106% |
| O=C1/C(=C\c2cccn2Cc2ccccc2)c2ccccc2N1c1c(Cl)cccc1Cl | 45.7% |
| COc1ncnc2c(-c3ccccc3)cn(COCc3ccccc3)c12 | 34.5% |
| C=C(C)[C@@H]1CC[C@]2(C(=O)NCCCN)CC[C@]3(C)[C@H](CC[C@@H]4[C@@]5(C)CC[C@H](O)C(C)(C)[C@@H]5CC[C@]43C)[C@@H]12 | -24.2% [100 µM] (active) |
| COc1ccc(/C=C/C=C\C(=O)c2ccc(-n3ccnc3)cc2)cc1 | 108% |
| Cc1ccccc1-n1nnc(C(=O)Nc2nc3ccc(F)cc3s2)c1C | 65.3% |
| O=C(N/N=C/c1ccc([N+](=O)[O-])cc1)c1ccc(Br)o1 | 33.6% |

| Structure (SMILES) | growth |
| --- | --- |
| Cc1nc(-c2ccccc2)sc1CC#N | 112% |
| O=S(=O)(/N=c1/n(-c2ccccc2)nc2n1CCN2C1=NCCN1)c1ccc(-c2ccccc2)cc1 | 115% |
| Nc1ccc2c(c1)Cc1cc(NC(=O)C(F)(F)F)ccc1-2 | 98.6% |
| O=C(Nc1ccc(C(=O)/C=C/c2ccc(N3CCOCC3)cc2)cc1)Nc1ccc([N+](=O)[O-])cc1 | 97.6% |
| C=CCc1nc2ccccc2s1 | 107% |
| O=C(Nc1cc(F)cc2cccnc12)c1cnc(N2CCNCC2)cn1 | 104% |
| C[n+]1c2ccccc2nc2c(N)cc(N)cc21 | 121% |
| CCOC(=O)CCC[P+](c1ccccc1)(c1ccccc1)c1ccccc1 | 85.4% |
| COc1ccc2nc3ccccc3c(NCCNCCO)c2c1 | -56.1% (active) |
| c1nc(N2CCOCC2)c2[nH]ccc2n1 | 96% |
| Oc1c(CNCCNCc2cc(Cl)cc(Cc3ccccc3)c2O)cc(Cl)cc1Cc1ccccc1 | 27.1% |
| COc1cc(Cl)cc(-c2nn(C(=O)NS(=O)(=O)c3ccccc3)cc2-c2ccncc2)c1 | 98.7% |
| COc1cccc(-c2[nH]c(=S)ncc2C(=O)c2ccccc2)c1 | 99.9% |
| CC(C)(C)c1cc(C(=O)Nc2ccccc2C(=O)NCCN)cc(C(C)(C)C)c1 | 20.3% |
| N=C(N)c1ccc(-c2ccc(-c3ccc(-c4cccs4)s3)s2)cc1F | 114% |
| Cc1c(Cn2cc(COc3ccc(Br)cc3)nn2)c(C)c(Cn2cc(COc3ccc(Br)cc3)nn2)c(C)c1Cn1cc(COc2ccc(Br)cc2)nn1 | 87.9% |
| CCc1ccc(-c2ccc(COc3ccc(CC4SC(=O)NC4=O)cc3)cc2)cc1 (stereo unspecified) | 71.6% |
| Cc1ccc(N)c(O)c1 | 100% |
| CCCCN(CCCC)CC(O)c1ccc(OCc2ccccc2)c2ccccc12 (stereo unspecified) | 99.4% |
